Assay results published in PubChem BioAssay (NCI).
This is part of a sample that, as a whole, favours compounds with a hit. Of some 83,000 tested, about 20% had one in any assay.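 Step 1: grow cells in 96-well plates. Step 2: add test compound at a single concentration. Step 3: incubate 48 h. Step 4: record percent growth.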 Unmarked numbers belong to inactive results. The source made the active and inactive calls. The calls were made as follows: active = growth percent below 10; inactive = the rest.

Each compound was assayed on SK-MEL-28 melanoma (assay: NCI-60 one-dose screen, 48 h (100 = growth as untreated, 0 = no growth, -100 = all killed)). Details: 10 µM unless noted.
In the case of `COc1ccc(-c2nn(-c3ccccc3)cc2/C=C/C(=O)c2ccc(NC(=O)CCCCCCC(=O)NO)cc2)cc1`, the growth is reported as 113%. `O=C(NCCCNc1cc(-c2cn(-c3ccccc3)nc2-c2cccc(O)c2)ccn1)Nc1cccc(C(F)(F)F)c1` was tested, and the growth was -12.1% (active). `Cc1[nH]nc2ccc(-c3nc4cnc(N5CCN(C)CC5)cn4c3Nc3ccc(F)cc3Br)cc12` gave a growth of 62.8%. Work on `O=C(/C=C/c1cccc(O)c1)c1ccc(O)cc1` yielded a growth of 101%. `C#Cc1ccc(NC(=O)c2ccc(/C=C/C(=O)c3nccn3C)cc2)c(F)c1` gave a growth of 84%. Work on `O=C(Nc1ccc(F)cc1)c1cc(-c2ccc(F)cc2F)ccc1O` yielded a growth of 21.9%. Work on `Oc1ccc(CSc2nnc(-c3ccc(Oc4ccccc4)cc3)o2)c2cccnc12` yielded a growth of 52.2%. Compound `Cc1ccc(NC(=O)c2ccc(CN3CCN(C)CC3)c(C(F)(F)F)c2)cc1Oc1ccc(-c2[nH]nc3ncnc(N)c23)cc1` has a growth of 68.6%. With `N#Cc1c(NC(=O)c2ccccc2C(F)(F)F)sc2c1CCC(=O)C2` the growth was -14.9% (active). Compound `CCN(CC)c1ccc2cc(C(=O)NCCOCCOCCOCCn3cc(CCC(=O)Nc4ccc(C(=O)c5ccc(NC(=O)OC(C)(C)C)cc5)cc4)nn3)c(=O)oc2c1` has a growth of 82.6%. In the case of `CS(=O)(=O)c1ccc(-c2nn(-c3ccccc3)cc2/C=N/NC(=O)c2ccncc2)cc1`, the growth is reported as 105%. Work on `Cc1ccc(S(=O)(=O)N/N=C/c2cn(-c3ccc(F)cc3)nc2-c2ccc(S(C)(=O)=O)cc2)cc1` yielded a growth of 106%. In the case of `CS(=O)(=O)c1ccc(-c2nn(-c3ccccc3)cc2/C=C/C(=O)c2ccc(Br)cc2)cc1`, the growth is reported as 102%. `O=C(NCCCNc1cc(-c2cn(-c3ccccc3)nc2-c2cccc(O)c2)ccn1)Nc1ccc(F)cc1` was tested, and the growth was -61.3% (active). `CN1C(=O)N(C)C2C1NN=c1s/c(=C\c3ccccn3)c(=O)n12` (stereo not drawn) gave a growth of 107%. In the case of `Fc1ccc(-c2cc3nc(C(Cl)Cl)nc(-c4cccs4)n3n2)cc1`, the growth is reported as 23.6%. `COc1ccc([C@H]2c3[nH]c4ccccc4c3C[C@@H]3C(=O)N(C4CCN(Cc5ccccc5)CC4)CC(=O)N23)c(OC)c1` showed a growth of 85.1%. `Cn1ccnc1C(=O)/C=C/c1ccc(C(=O)Nc2ccc(NC(=O)CCNC(=O)c3csc(Br)n3)cc2)cc1` showed a growth of 89.3%. `Cc1nn(-c2ccccc2)cc1/C=N/Nc1nc(Nc2ccccc2)nc(Nc2ccc(S(N)(=O)=O)cc2)n1` was tested, and the growth was -13.9% (active). For `COCCC[C@H]1O[C@@](O)([C@H](C)[C@@H]2CC(OC)C(O)/C=C(C)/C=C(C)/C=C(\C)C(OC3O[C@@H](C)[C@H](O)C(O)[C@@H]3O)C(C)/C=C(C)/C=C(OC)/C=C(\C)C(=O)O2)C(OC)C(O)[C@]1(C)O[C@H]1C[C@@H](O)[C@H](O[C@H]2C[C@](C)(O)[C@H](O)C(C)O2)C(C)O1` (stereo partly drawn), the growth was 84.2%. `COc1ccc(N2C(=O)c3cc(OC)c(OC)cc3NC2SCc2ccccc2)cc1` (stereo not drawn) gave a growth of 96.9%. `Cc1cc2nc(C(Cl)Cl)nc(-c3ccco3)n2n1` showed a growth of 87.6%. In the case of `COc1ccc(S(=O)(=O)NCCCNc2nccc(-n3cnc4ccccc43)n2)cc1`, the growth is reported as 106%. In the case of `O=C(NCCCNc1cc(-c2cn(-c3ccccc3)nc2-c2cccc(O)c2)ccn1)Nc1cc(C(F)(F)F)cc(C(F)(F)F)c1`, the growth is reported as 83.7%. In the case of `Cc1ccc(NC(=O)c2ccc(CN3CCN(C)CC3)c(I)c2)cc1Oc1ccc(-c2[nH]nc3ncnc(N)c23)cc1`, the growth is reported as -84.6% (active). For `Cc1ccc(-n2cc(/C=C/C(=O)c3ccc(S(C)(=O)=O)cc3)c(-c3ccc(S(C)(=O)=O)cc3)n2)cc1`, the growth was 92.9%. `COc1cc(/C=C/C(=O)c2ccc(NC(=O)CSc3nnc(-c4ccc5nc(-c6ccccc6)[nH]c5c4)o3)cc2)cc(OC)c1OC` gave a growth of 93.4%. `O=c1oc2ccc(-c3ccc(F)cc3F)cc2c(=O)n1-c1cccc(C(F)(F)F)c1` gave a growth of 23.4%. Compound `C#CCOc1ccccc1C(Nc1ccccc1)c1nnnn1C1CCCCC1` (stereo not drawn) has a growth of 101%. `NCCN1CCN(c2nc(-c3ccccc3)nc3nc(-c4ccccc4)oc23)CC1` was tested, and the growth was -85.4% (active). In the case of `CN1C(=O)N(C)C2Nn3c(s/c(=C\c4ccccn4)c3=O)=NC21` (stereo not drawn), the growth is reported as 104%. For `CNC(=O)c1cc(N2CCc3cc(NC(=O)Nc4ccc(Cl)c(Cl)c4)ccc32)ccn1`, the growth was 86.5%. For `NS(=O)(=O)c1ccc(-n2cc(CC=O)nn2)cc1`, the growth was 114%. `COc1ccc(N)cc1C(=O)Nc1cccc(-c2cc(=O)c3c(OC)c(OC)c(OC)cc3o2)c1` was tested, and the growth was 86.6%. Work on `O=C(CSc1nnc(-c2ccc(Cl)cc2)n1-c1ccccc1)Nc1ccc(F)cc1` yielded a growth of 95.8%. Compound `O=C(c1cccc(F)c1)n1ccc2cc(NC(=S)Nc3cccnc3)ccc21` has a growth of 106%. `O=C(O)c1ccc(-n2cc(CNc3ccc(Cl)cc3)c(-c3ccc(F)cc3)n2)cc1` was tested, and the growth was 95.6%. Work on `CCC(CC)N1C(=O)/C(=c2\sc3n(c2=O)C2C(NN=3)N(CC)C(=O)N2CC)c2ccccc21` (stereo not drawn) yielded a growth of 58.6%.
